Most compounds without a hit are left out; they make up all but 2.1% or so of the library.
HIF-2a block = HIF-2a reporter inhibitors, primary screen, luminescence, 786-0 RCC cells; 786-0 RCC cells HIF-2a reporter, luciferase luminescence, overnight; inhibition, % at 18.8 µM; hit rate 0.72% among 360,000;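 active = inhibition of the luminescence signal of 40% or more relative to plate controls, in a single-dose primary screen at 18.75 µM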
KKLEB tox = cytotoxicity in KKLEB CF airway cells, primary screen, cytotoxicity control for CF NF-kB inhibitor project, cell-based, uHTS, fluorescence assay plates | AID 602141, 2011 | activity change (cytotoxicity), % at 5 µM | hit rate 0.36% among 360,000 | KKLEB CF airway cells viability, ATPlite luminescence, overnight; hits give low values; cells stimulated with P. aeruginosa culture filtrate;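 active = corrected activity change at or below -50% at 5 µM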
EWS-Fli inh = EWS/Fli-driven NR0B1 reporter inhibitors, primary screen, A673 cells, NR0B1 luciferase, luminescence, MLPCN library | hit rate 0.67% among 350,000 | inhibition, % at 12.6 µM | viability-normalised | AID 651661, 2012;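 active = mean inhibition of at least 50% after viability correction, with every replicate also passing that limit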;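 note: firefly luciferase signal divided by Alamar Blue viability fluorescence both relative to DMSO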
PAX8 reporter = inhibitors of PAX8-driven TPO luciferase reporter, primary screen, RMG-I cells, single concentration | SteadyGlo, 24 h | inhibition, % at 12.6 µM | hit rate 1.2% among 360,000;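 active = mean replicate inhibition at least 60% with every replicate also reaching 60%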;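 note: luciferase light reporting Pax8 driven TPO promoter activity; plate controls were median of neutral control wells for no effect and mitoxantrone controls for full effect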
CF NFkB block = inhibitors of PAF-induced NF-kB signaling, primary screen, cell-based, GFP fluorescence, uHTS. KKLEB NF-kB-GFP reporter, GFP fluorescence overnight. inhibition, % at 5 µM. hit rate 0.86% among 360,000. AID 588850, 2011;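 active = at least 50% inhibition at 5 µM, scaled per plate between neutral and stimulator controls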;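 note: PAF is a Pseudomonas aeruginosa culture filtrate used as stimulus; plate controls were PAF-stimulated DMSO wells for no effect and unstimulated DMSO wells for full effect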
Mdm2 MdmX conf = retested Mdm2-MdmX interaction blockers, confirmation, cell-based, luminescence, single concentration, set 2. shares compounds with HIF-2a block. SaOS-2 split-luciferase Mdm2/MdmX complementation. inhibition, % at 8 µM. hit rate 99% among 740. AID 504601, 2011;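 active = mean inhibition of the luminescence signal across two replicates at or above 26 percent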
Target sequence (O15151 whole entry, looked up): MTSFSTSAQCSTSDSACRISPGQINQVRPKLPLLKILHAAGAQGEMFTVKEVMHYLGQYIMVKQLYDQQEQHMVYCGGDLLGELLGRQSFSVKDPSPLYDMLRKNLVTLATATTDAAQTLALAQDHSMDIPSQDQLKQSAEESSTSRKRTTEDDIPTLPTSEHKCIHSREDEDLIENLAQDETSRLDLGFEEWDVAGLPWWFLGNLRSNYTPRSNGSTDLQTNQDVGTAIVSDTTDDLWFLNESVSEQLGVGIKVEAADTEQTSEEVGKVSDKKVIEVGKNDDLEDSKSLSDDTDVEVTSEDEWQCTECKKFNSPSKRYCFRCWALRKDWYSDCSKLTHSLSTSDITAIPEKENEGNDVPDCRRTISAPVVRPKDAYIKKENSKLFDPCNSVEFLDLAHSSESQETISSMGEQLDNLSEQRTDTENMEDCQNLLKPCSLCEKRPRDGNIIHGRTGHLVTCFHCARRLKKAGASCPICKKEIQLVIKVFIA
Target sequence (Q00987 whole entry, looked up): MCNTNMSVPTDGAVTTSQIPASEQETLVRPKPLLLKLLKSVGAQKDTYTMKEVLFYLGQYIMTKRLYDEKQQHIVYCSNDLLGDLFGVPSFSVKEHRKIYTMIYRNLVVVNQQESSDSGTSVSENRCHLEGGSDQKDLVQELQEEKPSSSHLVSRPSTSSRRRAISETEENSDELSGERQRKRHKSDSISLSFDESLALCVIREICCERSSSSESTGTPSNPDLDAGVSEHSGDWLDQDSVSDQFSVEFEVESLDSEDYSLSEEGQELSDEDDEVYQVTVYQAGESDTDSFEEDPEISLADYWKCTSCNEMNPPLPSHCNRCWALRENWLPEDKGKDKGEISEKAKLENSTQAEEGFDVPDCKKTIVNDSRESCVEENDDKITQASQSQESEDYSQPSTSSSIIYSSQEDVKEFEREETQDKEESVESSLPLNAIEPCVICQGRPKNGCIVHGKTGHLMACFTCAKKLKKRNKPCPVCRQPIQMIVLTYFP
HIF-2a conf = HIF-2a reporter inhibitor retest, confirmation, luminescence, 786-0 RCC cells | shares compounds with HIF-2a block | HIF-2a luciferase reporter luminescence, overnight | inhibition, % at 18.8 µM | hit rate 56% among 1,800 | AID 651580, 2012;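 active = mean inhibition across four replicates of at least 40 percent at the single tested concentration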
HIF-1a cs = HIF-1a luciferase reporter signal reduction – MiaPaCa-2 cells, single concentration, counter-screen for HIF-2a inhibitor project, confirmation. shares compounds with HIF-2a block. MiaPaCa-2 HIF-1a luciferase reporter, desferoxamine, overnight. inhibition, % at 18.8 µM. hit rate 72% among 1,800. AID 651589, 2012;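 active = mean inhibition of the reporter signal across four replicates at the single tested dose of 50% or more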
Active calls of the source: *; ? = inconclusive; / = no result given; ! = not active in a repeat.

SMILES	HIF-2a block	KKLEB tox	EWS-Fli inh	PAX8 reporter	CF NFkB block	HIF-2a conf	HIF-1a cs	others
C[C@@H]1CN([C@@H](C)CO)S(=O)(=O)c2ccc(C#Cc3ccncc3)cc2O[C@H]1CN(C)C(=O)C1CCCCC1	/	/	12.8	?	/	/	/
CC(C)CC#Cc1ccc([C@@H]2[C@H](CO)N3C(=O)CN(C(=O)c4ccccn4)C[C@@H]23)cc1	/	/	15.9	/	/	/	/
COc1cc(NS(=O)(=O)c2ccc(C)cc2)c2ncccc2c1	18.0	-3.5	/	/	47.6	/	/
COc1c(Cl)cc(Cl)cc1/C=C/C(=O)c1ccc(NC(=O)c2cccs2)cc1	87.3*	-82.1*	/	81.3*	87.5*	-96.5	107.1*	Mdm2 MdmX conf=99.5*
COC(=O)C(CC#Cc1ccc2c(c1)[C@]1(C(=O)N2)[C@H](c2ccc(OCCO)cc2)N2[C@H](c3ccccc3)[C@H](c3ccccc3)OC(=O)[C@H]2[C@@H]1C(=O)NC[C@H](O)c1ccccc1)C(=O)OC	/	/	44.0	1.1	/	/	/
O=C(CN1C(=O)c2ccccc2S1(=O)=O)c1ccccc1Cl	48.4*	-6.8	82.3*	89.8*	11.7	75.5*	67.8*
c1ccc(-c2cn(-c3ccccc3)c3ncnc(N4CCCCC4)c23)cc1	26.4	-13.7	17.6	-6.2	27.0	/	/
CC(=O)Nc1ccc(OCC(=O)c2ccc(C)cc2C)cc1	64.4*	7.0	/	/	-2.8	85.0*	35.5
COc1ccc(/C=C2\N=C(SC)N(c3ccccc3OC)C2=O)cc1	-86.4	-0.4	-37.1	8.3	-4.2	/	/	Mdm2 MdmX conf=100.0*
CCc1ccc(OCC(=O)NC(NC(=S)Nc2ccccc2OC)C(Cl)(Cl)Cl)cc1 (stereo not given)	49.9*	2.0	5.9	42.5	2.2	-1.2	28.5
COc1ccc(-c2cc3c(=O)n(CC(=O)NCCCN4CCC(N5CCCCC5)CC4)nc(C)n3n2)cc1	0.6	17.5	-24.5	-5.1	-10.3	/	/	Mdm2 MdmX conf=72.7*
Cc1nc(NCc2ccco2)c2c(C)c(C)sc2n1	-27.0	-16.5	/	/	3.5	/	/	Mdm2 MdmX conf=101.5*
O=C(/C=C/c1ccc(S(=O)(=O)NCc2ccco2)cc1)NCc1ccccc1Cl	41.9*	-9.9	1.7	0.0	-9.1	-1.9	15.0
O=C(Nc1ccncc1)c1ccc(Cl)c(S(=O)(=O)N2CCc3ccccc32)c1	49.9*	-30.9	29.5	49.3	26.0	-7.1	7.7
C=C1[C@@H](O)[C@H](Cc2ccccc2)N(Cc2ccccc2Br)S1(=O)=O	70.7*	-93.4*	9.0	39.4	84.8*	54.9*	106.1*
Cc1sc2ncnc(Sc3nnnn3-c3ccc(Cl)cc3)c2c1C	41.4*	-57.2*	/	75.1*	83.9*	1.2	102.0*	Mdm2 MdmX conf=102.7*
O=c1c2ccccc2cnn1CCOc1ccccc1	53.8*	3.1	/	/	-27.1	64.3*	70.5*
CC(C)c1ccc(NC(=S)NCc2ccc3c(c2)OCO3)cc1	-96.9	1.3	-1.0	-23.0	-12.1	/	/
COc1cccc(/C=N/NC(=O)c2ccc3nc[nH]c3c2)c1O	1.9	2.8	-3.5	-66.3	-4.8	/	/
CS(=O)(=O)Nc1cccc(NC(=O)C2Cc3c(-c4cccc(F)c4)ccnc3O2)c1 (stereo not given)	51.0*	-12.8	63.5*	54.8	-11.1	34.2	88.7*
Cc1ccc2nc(NC(=O)CCCc3nc4ccccc4s3)sc2c1	-121.5	6.7	/	/	0.9	/	/
CNC[C@@H](Cc1ccccc1)NC[C@@H](CC1CCCCC1)NCCCc1ccccc1	85.4*	-95.8*	43.9	74.2*	84.6*	0.4	106.3*	Mdm2 MdmX conf=103.2*
Cn1c(CSc2nc3ccccc3n2C)nc2ccccc21	-89.6	-9.4	/	-11.6	6.3	/	/
O=C(COC(=O)c1ccc[nH]c1=O)Nc1ccc(S(=O)(=O)N2CCCC2)cc1	58.5*	-16.7	-1.2	32.7	6.3	-0.3	18.2
CO[C@@H]1CN(C)C(=O)c2ccc(NC(=O)Nc3ccc(Cl)cc3)cc2OC[C@@H](C)N(C(=O)Nc2c(C)noc2C)C[C@@H]1C	/	/	1.8	-12.2	/	/	/
SMILES	HIF-2a block	KKLEB tox	EWS-Fli inh	PAX8 reporter	CF NFkB block	HIF-2a conf	HIF-1a cs	others
COc1ccc(CCNC(=O)c2ccc3c(c2)OCCO3)cc1	-198.7	5.1	-31.4	-135.2	7.4	/	/
O=[N+]([O-])c1ccc2nc(Cl)nc(-c3ccccc3)c2c1	19.3	5.9	10.9	13.7	-21.2	/	/	Mdm2 MdmX conf=101.2*
O=C(NCCN1C(=O)S/C(=C\c2ccc(Cl)c([N+](=O)[O-])c2)C1=O)C1=COCCO1	43.5*	15.8	40.6	70.4*	8.1	-2.3	104.4*
COC(=O)c1c(NC(=O)c2ccc([N+](=O)[O-])o2)sc2c1CCN(C(C)C)C2	29.2	-28.8	47.6	/	74.8*	/	/	Mdm2 MdmX conf=84.1*
COc1ccc(/C=N\NC(=O)c2ccccc2Cl)cc1COc1c(F)c(F)c(F)c(F)c1F	-6.9	-11.2	5.3	/	-9.6	/	/
C[C@@H]1CN([C@H](C)CO)C(=O)c2cc(NC(=O)Nc3ccc(C(F)(F)F)cc3)ccc2O[C@@H](C)CCCCO[C@H]1CN(C)C	/	/	3.3	49.7	/	/	/
C[C@@H]1CN([C@H](C)CO)C(=O)c2cc(-c3ccccc3)cnc2O[C@@H]1CN(C)Cc1ccccn1	/	/	11.2	6.3	/	/	/
COc1ccc(-c2ccc([C@H]3[C@H]4C=CC[C@@H](C)[C@@H]4C(=O)N3Cc3ccccc3)c(F)c2)cc1C	35.0	-9.2	6.4	-11.2	26.3	/	/
O=C(Nc1cccc(C(=O)O)c1)Nc1ccc2c(c1)OCO2	83.1*	-4.3	79.3*	103.3*	13.6	/	/	Mdm2 MdmX conf=63.5*
C[C@H]1CN([C@@H](C)CO)S(=O)(=O)c2ccc(C#Cc3cccc(F)c3)cc2O[C@H]1CN(C)C(=O)NC1CCCCC1	/	/	20.2	55.1	/	/	/
Cc1ccc(-c2cnc3c(c2)C(=O)N([C@H](C)CO)C[C@H](C)[C@H](CN(C)C)O3)cc1	/	/	-5.3	/	/	/	/
Oc1ccc(NCc2cccs2)cc1	57.2*	2.3	0.6	3.4	14.3	25.5	78.0*
Cc1ccc(S(=O)(=O)Nc2ccc3c(c2)C(=O)N([C@H](C)CO)C[C@H](C)[C@@H](CN(C)C(=O)C2CCCCC2)OCCCC[C@@H](C)O3)cc1	/	/	-6.4	-50.1	/	/	/
CCCCCCCCCCOC(=O)Cn1c(COc2ccc(Cl)cc2)[n+](C)c2ccccc21	19.2	1.2	34.8	2.9	11.8	/	/	Mdm2 MdmX conf=103.0*
COc1ccc(NC(=S)NC(NC(=O)/C=C/c2ccccc2)C(Cl)(Cl)Cl)cc1 (stereo not given)	65.8*	-3.3	/	/	2.6	7.9	29.9

Screening results: PubChem BioAssay, several laboratories
